Results filed as inconclusive are left out. Calls of active or inactive are those of the source. The call rests on the fitted dose curve; in most records, active means well fitted cell-killing curve with a large enough effect; inconclusive means small, poorly fitted or top-dose-only effect; inactive means flat fitted curve, though single readings scatter.

A short description of the assay: qHTS of pediatric cancer cell lines to identify multiple opportunities for drug repurposing: Primary screen for DAOY cells (AID 1347090). Further: nearly all actives have a fitted effect of over 55% in size. The settings on record: DAOY medulloblastoma viability, CellTiter-Glo luminescence, 48 h; series mostly up to 46 µM; activity change, negative = cytotoxic: at the top concentration. The source says: Drug repurposing or repositioning has been offered as a strategy for drug development in oncology programs. This approach has special potential for childhood cancers and other rare or orphan diseases, where the expected return on new drug development has been a disincentive to pharmaceuticals.
In this project we exploit the poly-pharmacology of drugs to discover new indications via phenotypic screening of a panel of 19 well-characterized cell lines derived from solid tumors seen in children and adolescents. The goal is to identify approved drugs with previously unrecognized anticancer properties that has the potential to reveal new mechanisms and biological processes involved in carcinogenesis or drug resistance. We employed a titration-based paradigm (quantitative high-throughput screening or qHTS), where all compounds were tested at multiple concentrations for their effect on cell viability. Concentration-response curves (CRCs) were derived directly from the primary screen, and both potency and efficacy values were used to identify compounds with robust bioactivity profiles. We screened the NIH Chemical Genomics Center (NCGC) Pharmaceutical Collection (NPC) and Mechanism Interrogation Plate (MIPE) small molecule collections of approved and investigational compounds against these cell lines; and measured metabolically active cells after 48 hours of compound treatment as a proxy for cell viability.
Assay Submitter: Nathalia J. Martinez, National Center for Advancing Translational Sciences, National Institutes of Health, Rockville, MD, USA; email: natalia.martinez@nih.gov
[1] Shen, M et al. Quantitative high-throughput phenotypic screening of pediatric cancer cell lines identifies multiple opportunities for drug repurposing. Oncotarget 2017 Dec 19;9(4):4758-4772. PMID 29435139.
The cells were obtained from University of North Carolina (UNC), Pediatric Preclinical Testing Program (PPT), and Coriell Institute (CI).
qHTS cell viability assay:
Cells were assayed in growth media at a density of 500-1,000 cells/well. Five microliters of cells were dispensed into 1,536-well, white, solid-bottom, TC-treated plates (Greiner Bio One) using a multidrop dispenser and incubated at 37 degrees C, 5% CO2, under a humidified atmosphere for 5 hours. Twenty-three nanoliters of compounds and controls (neutral control DMSO or positive control bortezomib at final concentration of 2.3 µM) were subsequently transferred by Kalypsys pintool. For primary screens, the MIPE collection was tested at 11-point dilutions (final concentrations range from 0.78 nM to 46 µM) and the NPC collection at 8-point dilutions (final concentrations range from 0.59 nM to 46 µM). Compounds tested in follow-up screens were assayed at 11-point dilutions. Cells were incubated for 48 hours, followed by addition of 3 uL of CellTiter-Glo (Promega). After a 15 min incubation at room temperature, samples were analyzed for luminescence intensity using a ViewLux High-throughput CCD imager equipped with clear filters.
(qHTS replaces the single test concentration by a dilution series.)
Consider `Cc1ccc(=O)n(-c2ccccc2)c1`, for which the “activity change, negative = cytotoxic” value is 9.51% (inactive).
The result for `CN1C(=O)CC[C@H]1c1cccnc1` reads 6.09% (inactive); that for `Nc1c2c(nc3ccccc13)CCCC2O` (stereo not given), 9.41% (inactive); that for `NS(=O)(=O)c1cc2c(cc1Cl)NC(C1CC3C=CC1C3)NS2(=O)=O` (stereo not given), -0.0892% (inactive).
The result for `CCN1CCc2nc(N)oc2CC1` reads 3.61% (inactive).
`CCOC(=O)c1cnc2c(cnn2CC)c1NN=C(C)C`: the “activity change, negative = cytotoxic” value is -2.45% (inactive).
The figure for `CC(C)(Oc1ccc(CCNC(=O)c2ccc(Cl)cc2)cc1)C(=O)O` is -3.65% (inactive); for `CCCN(CCC)C(=O)C(CCC(=O)O)NC(=O)c1ccccc1` (stereo not given) it is -2.81% (inactive).
The result for `CC1=NS(=O)(=O)c2cc(Cl)ccc2N1` reads 8.96% (inactive); that for `CCN(Cc1ccncc1)C(=O)C(CO)c1ccccc1` (stereo not given), 3.43% (inactive); that for `CN(C)CCN(Cc1cccs1)c1ccccn1`, 0.0179% (inactive).
The result for `C[C@]12CCC(=O)C=C1CC[C@@H]1[C@@H]2C(=O)C[C@@]2(C)[C@H]1CC[C@]2(O)C(=O)CO` reads 5.37% (inactive); that for `c1ccc2c(c1)CCCC2C1=NCCN1` (stereo not given), 0.0485% (inactive).
As to `CN(C(=O)CCCOc1ccc2[nH]c(=O)ccc2c1)C1CCCCC1`, the “activity change, negative = cytotoxic” value was -16.8% (inactive).
The result for `COCCc1ccc(OCC(O)CNC(C)C)cc1` (stereo not given) reads -0.984% (inactive); that for `C[C@]12CC[C@@H]3c4ccc(O)cc4C[C@@H](CCCCCCCCCS(=O)CCCC(F)(F)C(F)(F)F)[C@H]3[C@@H]1CC[C@@H]2O` (stereo not given in full), -12.1% (inactive).
As for `C#CCN(C)CCCOc1ccc(Cl)cc1Cl`, the “activity change, negative = cytotoxic” value is -2.1% (inactive).
The result for `COc1ccc(CN(CCN(C)C)c2ccccn2)cc1` reads 5.09% (inactive).
The figure for `CN(C)CCCN1c2ccccc2Sc2ccc(C(F)(F)F)cc21` is -1.93% (inactive); for `CCCCCCCC/C=C\CCCCCCCC(=O)NCc1ccc(O)c(OC)c1` it is 4.45% (inactive).
The result for `NC1=NCC2c3ccccc3Cc3ccccc3N12` (stereo not given) reads -2.82% (inactive).
For `CCCCNc1c(C(=O)OCC)c(C)nc2c1cnn2CC`, the “activity change, negative = cytotoxic” value is -27.6% (inactive).
With `N[C@@H](COP(=O)(O)O)C(=O)O`, the “activity change, negative = cytotoxic” value was -3.68% [at 16.1 µM] (inactive).
The figure for `Fc1ccc(C(c2ccc(F)cc2)N2CCN(C/C=C/c3ccccc3)CC2)cc1` is -23.9% (inactive); for `CC(=O)OC(C)C[N+](C)(C)C` (stereo not given) it is -10.8% (inactive).
The figure for `CCc1c(C)[nH]c2c1C(=O)C(CN1CCOCC1)CC2` (stereo not given) is -5% (inactive); for `CN1CCN(CC(=O)N2c3ccccc3C(=O)Nc3cccnc32)CC1` it is 1.05% [at 4.84 µM] (inactive).
The figure for `CCN(CC)CCNC(=O)c1cc(S(C)(=O)=O)ccc1OC` is 5.16% (inactive); for `CCC(=O)c1ccc2c(c1)N(CCCN(C)C)c1ccccc1S2` it is -3.4% (inactive).
As to `OCCN1CCN(CC/C=C2/c3ccccc3Sc3ccc(C(F)(F)F)cc32)CC1`, the “activity change, negative = cytotoxic” value is -2.87% (inactive).
In the case of `C[N+](C)(C)CCOC(N)=O`, the “activity change, negative = cytotoxic” value is 5.71% (inactive).
The result for `Cc1ccc(/C(=C\CN2CCCC2)c2ccccn2)cc1` reads -3.41% (inactive); that for `CCn1cc(C(=O)O)c(=O)c2cc3c(cc21)OCO3`, 2.83% [at 16.1 µM] (inactive).
As to `C[C@@H](O)[C@H]1C(=O)N2C(C(=O)O)=C(SCCN=CN)C[C@H]12`, the “activity change, negative = cytotoxic” value is 0.483% (inactive).
Consider `NC(N)=NC(=O)Cc1c(Cl)cccc1Cl`, for which the “activity change, negative = cytotoxic” value was -1.05% (inactive).
With `OCCN1CCN(CCCN2c3ccccc3C=Cc3ccccc32)CC1`, the “activity change, negative = cytotoxic” value was 10.9% (inactive).
The figure for `O=C(O)CP(=O)(O)O` is 3.38% (inactive); for `C[C@]12CCC(=O)C=C1CC[C@@H]1[C@@H]2CC[C@@]2(C)[C@H]1CC[C@]2(O)C(=O)CO` it is -0.365% (inactive).
The figure for `Cc1nc2ccccn2c(=O)c1CCN1CCC(C(=O)c2ccc(F)cc2)CC1` is -10.3% (inactive).
With `CC(=O)Nc1nnc(S(N)(=O)=O)s1`, the “activity change, negative = cytotoxic” value was 10.5% (inactive).
